# Test results as given in PubChem BioAssay AID1159580 (chemical genetic matrix, 2015).
# In all, about 5,500 compounds went through this assay and about 2,000 (36%) were called active. Another 18% or so got no clear call; they are omitted. Some of the results follow. A number with no mark means an inactive call. Cut-off read from the data, not from the text of the source: active = normalized growth mostly below about 0.91 (no sharp cut-off); inconclusive = no clear call, values can overlap the other calls; inactive = mostly above about 0.92.
# Assay: chemical genetic growth profiling, strain panel (AID 1159580);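 note: tested at 20 µM; growth read once vehicle control cultures reached saturation at 30 °C; 1 = growth at the plate median or of vehicle wells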
# Conditions: S. cerevisiae deletion strains, growth OD
# [1] = locus YAR019C, strain CDC15, stronger effect = lower value
# [2] = locus YBL105C, strain PKC1, stronger effect = lower value
# [3] = locus YBR135W, strain CKS1, stronger effect = lower value
# [4] = locus YBR136W, strain MEC1, stronger effect = lower value
# [5] = locus YBR160W, strain CDC28, stronger effect = lower value
# [6] = locus YDL017W, strain CDC7, stronger effect = lower value
# [7] = locus YDL028C, strain MPS1, stronger effect = lower value
# [8] = locus YDL101C, strain DUN1, stronger effect = lower value
# [9] = locus YDL108W, strain KIN28, stronger effect = lower value
# [10] = locus YDL132W, strain cdc53, stronger effect = lower value
# [11] = locus YDL214C, strain PRR2, stronger effect = lower value
# [12] = locus YDR052C, strain DBF4, stronger effect = lower value
# [13] = locus YDR054C, strain cdc34, stronger effect = lower value
# [14] = locus YDR226W, strain ADK1, stronger effect = lower value
# [15] = locus YDR477W, strain SNF1, stronger effect = lower value
# [16] = locus YER123W, strain YCK3, stronger effect = lower value
# [17] = locus YER133W, strain GLC7, stronger effect = lower value
# [18] = locus YFL009W, strain cdc4, stronger effect = lower value
# [19] = locus YFL029C, strain CAK1, stronger effect = lower value
# [20] = locus YFR003C, strain YPI1, stronger effect = lower value
# [21] = locus YFR019W, strain FAB1, stronger effect = lower value
# [22] = locus YFR028C, strain CDC14, stronger effect = lower value
# [23] = locus YGR040W, strain KSS1, stronger effect = lower value
# [24] = locus YGR052W, strain FMP48, stronger effect = lower value
# [25] = locus YGR092W, strain DBF2, stronger effect = lower value
# [26] = locus YHR030C, strain SLT2, stronger effect = lower value
# [27] = locus YHR079C, strain IRE1, stronger effect = lower value
# [28] = locus YHR082C, strain KSP1, stronger effect = lower value
# [29] = locus YHR205W, strain SCH9, stronger effect = lower value
# [30] = locus YIL147C, strain SLN1, stronger effect = lower value
# [31] = locus YJL095W, strain BCK1, stronger effect = lower value
# [32] = locus YJL128C, strain PBS2, stronger effect = lower value
# [33] = locus YJL157C, strain FAR1, stronger effect = lower value
# [34] = locus YJR016C, strain ILV3, stronger effect = lower value
# [35] = locus YJR066W, strain TOR1 (second series), stronger effect = lower value
# [36] = locus YJR066W, strain TOR1, stronger effect = lower value
# [37] = locus YKL048C, strain ELM1, stronger effect = lower value
# [38] = locus YKL067W, strain YNK1, stronger effect = lower value
# [39] = locus YKL101W, strain HSL1, stronger effect = lower value
# [40] = locus YKL193C, strain SDS22, stronger effect = lower value
# [41] = locus YKL203C, strain TOR2, stronger effect = lower value
# [42] = locus YLR113W, strain HOG1, stronger effect = lower value
# [43] = locus YLR133W, strain CKI1, stronger effect = lower value
# [44] = locus YLR403W, strain SFP1, stronger effect = lower value
# [45] = locus YML070W, strain DAK1, stronger effect = lower value
# [46] = locus YMR001C, strain CDC5, stronger effect = lower value
# [47] = locus YMR205C, strain PFK2 (second series), stronger effect = lower value
# [48] = locus YMR277W, strain FCP1, stronger effect = lower value
# [49] = locus YNL006W, strain LST8, stronger effect = lower value
# [50] = locus YNL020C, strain ARK1, stronger effect = lower value
# [51] = locus YNL161W, strain CBK1, stronger effect = lower value
# [52] = locus YNL183C, strain NPR1, stronger effect = lower value
# [53] = locus YNL207W, strain RIO2, stronger effect = lower value
# [54] = locus YNL222W, strain SSU72, stronger effect = lower value
# [55] = locus YNL307C, strain MCK1 (second series), stronger effect = lower value
# [56] = locus YOL078W, strain AVO1, stronger effect = lower value
# [57] = locus YOL136C, strain PFK27, stronger effect = lower value
# [58] = locus YOR061W, strain CKA2, stronger effect = lower value
# [59] = locus YOR119C, strain RIO1, stronger effect = lower value
# [60] = locus YOR231W, strain MKK1, stronger effect = lower value
# [61] = locus YOR329C, strain SCD5, stronger effect = lower value
# [62] = locus YPL031C, strain PHO85, stronger effect = lower value
# [63] = locus YPL153C, strain RAD53, stronger effect = lower value
# [64] = locus YPL204W, strain HRR25, stronger effect = lower value
# [65] = locus YPL209C, strain IPL1, stronger effect = lower value
# [66] = locus YPL256C, strain CLN2, stronger effect = lower value
# [67] = locus YPR025C, strain CCL1, stronger effect = lower value
# [68] = locus YPR106W, strain ISR1, stronger effect = lower value
# [69] = locus YPR111W, strain DBF20, stronger effect = lower value
# [70] = strain NNK1, stronger effect = lower value
# [71] = strain TSCII, stronger effect = lower value
smiles,measurement,setting,value
Cc1ccc(/C=C2\CSc3ccc(F)cc3C2=O)cc1,normalized growth,[1],0.942
same,normalized growth,[2],0.955
same,normalized growth,[3],0.953
same,normalized growth,[4],0.953
same,normalized growth,[5],0.959
same,normalized growth,[6],0.958
same,normalized growth,[7],0.932
same,normalized growth,[8],0.971
same,normalized growth,[9],0.93
same,normalized growth,[10],0.937
same,normalized growth,[11],0.892
same,normalized growth,[12],0.972
same,normalized growth,[13],0.94
same,normalized growth,[14],0.952
same,normalized growth,[15],0.892
same,normalized growth,[16],0.864
same,normalized growth,[17],0.902
same,normalized growth,[18],0.904
same,normalized growth,[19],0.946
same,normalized growth,[20],0.954
same,normalized growth,[21],0.934
same,normalized growth,[22],0.935
same,normalized growth,[23],0.889
same,normalized growth,[24],0.91
same,normalized growth,[25],0.86
same,normalized growth,[26],0.706 (active)
same,normalized growth,[27],0.856
same,normalized growth,[28],0.915
same,normalized growth,[29],0.845
same,normalized growth,[30],0.953
same,normalized growth,[31],0.859
same,normalized growth,[32],0.888
same,normalized growth,[33],0.906
same,normalized growth,[34],0.956
same,normalized growth,[35],0.869
same,normalized growth,[36],0.862
same,normalized growth,[37],0.92
same,normalized growth,[38],0.885
same,normalized growth,[39],0.895
same,normalized growth,[40],0.938
same,normalized growth,[41],0.985
same,normalized growth,[42],0.697 (active)
same,normalized growth,[43],0.915
same,normalized growth,[44],0.898
same,normalized growth,[45],0.882
same,normalized growth,[46],0.944
same,normalized growth,[47],0.911
same,normalized growth,[48],0.923
same,normalized growth,[49],0.952
same,normalized growth,[50],0.915
same,normalized growth,[51],0.955
same,normalized growth,[52],0.903
same,normalized growth,[53],0.945
same,normalized growth,[54],0.937
same,normalized growth,[55],0.85
same,normalized growth,[56],0.945
same,normalized growth,[57],0.881
same,normalized growth,[58],0.887
same,normalized growth,[59],0.932
same,normalized growth,[60],0.835
same,normalized growth,[61],0.956
same,normalized growth,[62],0.896
same,normalized growth,[63],0.888
same,normalized growth,[64],0.876
same,normalized growth,[65],0.952
same,normalized growth,[66],0.831 (active)
same,normalized growth,[67],0.958
same,normalized growth,[68],0.952
same,normalized growth,[69],0.916
same,normalized growth,[70],0.946
same,normalized growth,[71],0.942
COc1ccc(/C=C2\CSc3ccc(F)cc3C2=O)cc1,normalized growth,[1],0.955
same,normalized growth,[2],0.96
same,normalized growth,[3],0.951
same,normalized growth,[4],0.971
same,normalized growth,[5],0.961
same,normalized growth,[6],0.966
same,normalized growth,[7],0.931
same,normalized growth,[8],0.968
same,normalized growth,[9],0.955
same,normalized growth,[10],0.947
same,normalized growth,[11],0.932
same,normalized growth,[12],0.977
same,normalized growth,[13],0.953
same,normalized growth,[14],0.965
same,normalized growth,[15],0.916
same,normalized growth,[16],0.896
same,normalized growth,[17],0.916
same,normalized growth,[18],0.934
same,normalized growth,[19],0.947
same,normalized growth,[20],0.96
same,normalized growth,[21],0.953
same,normalized growth,[22],0.93
same,normalized growth,[23],0.917
same,normalized growth,[24],0.939
same,normalized growth,[25],0.925
same,normalized growth,[26],0.771 (active)
same,normalized growth,[27],0.909
same,normalized growth,[28],0.949
same,normalized growth,[29],0.899
same,normalized growth,[30],0.969
same,normalized growth,[31],0.9
same,normalized growth,[32],0.91
same,normalized growth,[33],0.927
same,normalized growth,[34],0.973
same,normalized growth,[35],0.909
same,normalized growth,[36],0.874
same,normalized growth,[37],0.949
same,normalized growth,[38],0.911
same,normalized growth,[39],0.927
same,normalized growth,[40],0.941
same,normalized growth,[41],1.01
same,normalized growth,[42],0.763 (active)
same,normalized growth,[43],0.949
same,normalized growth,[44],0.928
same,normalized growth,[45],0.91
same,normalized growth,[46],0.952
same,normalized growth,[47],0.942
same,normalized growth,[48],0.929
same,normalized growth,[49],0.967
same,normalized growth,[50],0.955
same,normalized growth,[51],0.951
same,normalized growth,[52],0.935
same,normalized growth,[53],0.969
same,normalized growth,[54],0.952
same,normalized growth,[55],0.927
same,normalized growth,[56],0.94
same,normalized growth,[57],0.902
same,normalized growth,[58],0.933
same,normalized growth,[59],0.95
same,normalized growth,[60],0.879
same,normalized growth,[61],0.964
same,normalized growth,[62],0.914
same,normalized growth,[63],0.929
same,normalized growth,[64],0.912
same,normalized growth,[65],0.959
same,normalized growth,[66],0.87
same,normalized growth,[67],0.958
same,normalized growth,[68],0.962
same,normalized growth,[69],0.938
same,normalized growth,[70],0.962
same,normalized growth,[71],0.946
